PubChem BioAssay (Tox21)
Values joined by “and” are separate entries in the source; they are usually repeats but may differ in a detail not shown here. Identical values can stand only once. Records with an inconclusive call do not appear. Where a call stands in place of a potency, no number is given. Some structures have more than one record in an assay (separate samples or runs), and their calls can disagree. Active and inactive are the calls of the source. Calls come from the whole dose curve; as a rule, active = well fitted inhibition curve with a large enough effect in the repeat runs; inconclusive = weak or mixed curves; inactive = no such curve, though single readings can be large or run the other way.
Potency is the fitted concentration of half-maximal effect.

The compounds below were run against Cytochrome P450 2C9 (Homo sapiens) (UniProt P11712) (assay: Cytochrome P450 Family 2 Subfamily C Member 9 (CYP2C9) small molecule antagonists: luciferase reporter qHTS assay (AID 1671198; note: nearly all actives have a fitted effect of over 50% in size)). Conditions: P450-Glo CYP2C9 enzyme assay, luciferin luminescence; series mostly up to 115 µM.
Chain of Cytochrome P450 2C9 (Homo sapiens) (P11712 whole entry, looked up): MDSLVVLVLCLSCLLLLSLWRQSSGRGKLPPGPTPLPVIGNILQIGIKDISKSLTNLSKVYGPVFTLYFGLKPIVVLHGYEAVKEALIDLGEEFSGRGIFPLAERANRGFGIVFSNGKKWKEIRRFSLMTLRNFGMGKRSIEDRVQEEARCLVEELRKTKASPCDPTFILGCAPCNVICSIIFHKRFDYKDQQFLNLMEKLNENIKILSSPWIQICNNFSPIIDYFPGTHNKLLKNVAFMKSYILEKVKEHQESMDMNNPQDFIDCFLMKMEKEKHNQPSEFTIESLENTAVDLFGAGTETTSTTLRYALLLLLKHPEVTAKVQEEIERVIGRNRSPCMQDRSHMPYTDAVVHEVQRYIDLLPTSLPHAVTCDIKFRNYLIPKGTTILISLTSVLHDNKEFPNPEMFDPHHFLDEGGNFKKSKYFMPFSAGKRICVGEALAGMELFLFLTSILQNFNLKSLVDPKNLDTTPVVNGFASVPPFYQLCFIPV
Source text: U.S. Tox21 Program National Center for Advancing Translational Sciences [NCATS] U.S. Environmental Protection Agency [EPA] National Institutes of Environmental Health Sciences [NIEHS] National Toxicology Program [NTP] U.S. Food and Drug Administration [FDA] Tox21 Assay Overview: Cytochrome P450 (CYP) enzymes are membrane-bound hemeproteins that play a key role in metabolism of drugs and xenobiotics. Evaluation of the effect of chemicals on CYP isozymes is useful to minimize the adverse drug reactions and toxicities in drug development process. Tox21 chemicals were tested for their effect on CYP enzyme activities by using P450-Glo (TM) screening systems (Promega Corporation, Madison, WI). These systems provide a luminescent method containing proluciferin substrates and are converted to luciferin products by CYP isozymes. The luciferin products formed are detected with a luciferin detection reagent, and the amount of light produced is proportional to CYP activity. P450-Glo (TM) CYP2C9 screening system (Catalog. No. V9790) was used to detect the compounds that interfere in CYP2C9 activity.
Tox21 Assay Protocol Summary: Two ul of enzyme-substrate mix was dispensed into medium binding white/solid 1536-well plates (Greiner Bio-One North America Inc., Monroe, NC) using a BioRaptr Flying Reagent Dispenser (FRD, Beckman Coulter, Brea, CA). […] The assay plates were incubated at room temperature for 10 min. Then 2 ul of NADPH regeneration solution was added to each well of the assay plates using an FRD and incubated at 37C for 1 h. The reaction was stopped by adding 4 ul of detection reagent using an FRD and after 20 min incubation at room temperature the luminescence signal was measured using a ViewLux plate reader (Perkin Elmer, Shelton, CT). Data were expressed as relative luminescence units.
`COc1ccccc1[N+](=O)[O-]` was tested, and the Potency was “inactive”.
In the case of `CCc1cccc(CC)c1N`, the Potency is reported as 71 µM (active).
For `COC(=O)OC`, the Potency was “inactive”.
With `O=C(O)Cc1c[nH]c2ccccc12` the Potency was 31.7 µM (active) and inactive.
`CN1Cc2c(N)cccc2C(c2ccccc2)C1` (stereo not given) was tested, and the Potency was “inactive”.
In the case of `O=[N+]([O-])c1cc(C(F)(F)F)ccc1Cl`, the Potency is reported as “inactive”.
With `CC(=O)c1nccs1` the Potency was 32.8 µM (active) and inactive.
For `CCCCCCCCC(=O)O`, the Potency was 61.3 µM (active) and 79.6 µM (active).
In the case of `CCCN(CCC)C(=O)SCC`, the Potency is reported as “inactive”.
In the case of `N#CCC(=O)O`, the Potency is reported as “inactive”.
With `CC1(C)[C@@H](O[C@H]2O[C@H](C(=O)O)[C@@H](O)[C@H](O)[C@H]2O[C@@H]2O[C@H](C(=O)O)[C@@H](O)[C@H](O)[C@H]2O)CC[C@]2(C)[C@H]3C(=O)C=C4[C@@H]5C[C@@](C)(C(=O)O)CC[C@]5(C)CC[C@@]4(C)[C@]3(C)CC[C@@H]12` the Potency was “inactive”.
With `CS(=O)(=O)c1ccc(Cl)cc1` the Potency was “inactive”.
For `O=C1OC(=O)c2c(Cl)c(Cl)c(Cl)c(Cl)c21`, the Potency was “inactive”.
`CC(O)CNCC(C)O` (stereo not given) was tested, and the Potency was 35.8 µM (active) and inactive.
`Cc1cccc(C)c1[N+](=O)[O-]` was tested, and the Potency was “inactive”.
For `CN1CCCC1=O`, the Potency was “inactive”.
For `OCC(O)CS` (stereo not given), the Potency was “inactive”.
With `OC[C@H]1O[C@@H](Oc2ccc(O)cc2)[C@H](O)[C@@H](O)[C@@H]1O` the Potency was “inactive”.
`CC/C(C)=N/O` was tested, and the Potency was “inactive”.
With `CCCCCCCCCCCC(=O)N(C)CC(=O)O` the Potency was 38.7 µM (active) and the activity change, negative = inhibition was -4.94% [at 10.5 µM] (inactive).
In the case of `CCc1cccc(O)c1`, the Potency is reported as “inactive”.
With `CC(=O)C(C)C` the Potency was “inactive”.
In the case of `CC/C=C(\C(=O)N[C@@H]1C(=O)N2C(C(=O)OCOC(=O)C(C)(C)C)=C(COC(N)=O)CS[C@H]12)c1csc(N)n1`, the Potency is reported as 12.3 µM (active) and 7.76 µM (active).
`CCCCC(CC)COC(=O)c1ccc(C(=O)OCC(CC)CCCC)cc1` (stereo not given) was tested, and the Potency was “inactive”.
For `Cc1nnc(NS(=O)(=O)c2ccc(N)cc2)s1`, the Potency was 35.5 µM (active).
For `CO[Si](CCCNCCN)(OC)OC`, the Potency was “inactive”.
For `C=CC(=O)NCOCCCC`, the Potency was “inactive”.
For `Brc1ccc(Oc2ccc(Br)cc2)cc1`, the Potency was 35.6 µM (active).
In the case of `NC(=O)NC(N)=O`, the Potency is reported as “inactive”.
With `CCn1cc(C(=O)O)c(=O)c2cc3c(cc21)OCO3` the activity change, negative = inhibition was 4.54% [at 23.6 µM] (inactive).
For `OC1CCCCC1`, the Potency was “inactive”.
With `CC(C)=CCC/C(C)=C/C=O` the Potency was “inactive and 79.6 µM (active)”.
With `COC(=O)/C=C\C(=O)OC` the Potency was “inactive”.
With `CC(=O)Nc1ccc(CC(=O)O)cc1` the Potency was “inactive”.
With `CC(C)(C)NC[C@H](O)COc1nsnc1N1CCOCC1` the Potency was “inactive”.
With `O=C1CCCCCCCCCCC1` the Potency was “inactive”.
In the case of `O=Cc1ccc(CO)o1`, the Potency is reported as “inactive”.
In the case of `CCCOC(=O)NCCCN(C)C`, the Potency is reported as 63.3 µM (active) and inactive.
In the case of `C[Si](C)(C)N[Si](C)(C)C`, the Potency is reported as “inactive”.
